FLuc inh: inhibitors of firefly (Photinus pyralis) luciferase. actives 2.5% (n = 76,000). purified P. pyralis luciferase, luminescence, biochemical. P08659. AID 1347043. Potency, µM (series often up to 115 µM), actives largely listed as inhibitors; also: nearly all actives have a fitted effect of over 65% in size
Target sequence (P08659 whole entry, looked up): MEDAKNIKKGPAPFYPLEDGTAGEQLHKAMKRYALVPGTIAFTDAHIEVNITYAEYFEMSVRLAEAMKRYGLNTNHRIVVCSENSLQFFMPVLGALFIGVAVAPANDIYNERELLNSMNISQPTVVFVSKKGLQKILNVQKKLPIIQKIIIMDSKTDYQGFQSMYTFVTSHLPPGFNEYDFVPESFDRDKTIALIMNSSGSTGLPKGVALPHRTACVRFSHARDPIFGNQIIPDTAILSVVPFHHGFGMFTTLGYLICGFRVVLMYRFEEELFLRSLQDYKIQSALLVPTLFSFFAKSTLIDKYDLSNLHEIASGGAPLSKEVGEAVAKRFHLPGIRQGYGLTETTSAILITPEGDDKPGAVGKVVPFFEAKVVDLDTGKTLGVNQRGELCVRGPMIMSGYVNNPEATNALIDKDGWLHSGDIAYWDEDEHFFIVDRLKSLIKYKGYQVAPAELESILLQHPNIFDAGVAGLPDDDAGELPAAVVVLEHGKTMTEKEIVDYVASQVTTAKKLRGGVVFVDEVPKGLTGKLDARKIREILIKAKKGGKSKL
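Purified P. pyralis luciferase (10nM final) in 50mM Tris acetate pH 7.5, 10mM Mg acetate, 0.01% Tween-20, 0.05% BSA with 10uM D-luciferin and 10uM ATP. Compounds titrated qHTS. Luminescence imaged on CCD.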
HEK293 tox: HEK 293 cell cytotoxicity. HEK 293 viability, ATP luminescence (CellTiter-Glo), 48-72 h. Potency, µM (highest dose often 115 µM), most hits filed as inhibitors. actives 6.6% (n = 94,000). AID 1345083; also: nearly all actives have a fitted effect of over 60% in size
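ATP-coupled CellTiter-Glo luminescence served as viability read-out, recorded 10 min after reagent addition at room temperature. HEK 293 cells, 250 cells/well, had been incubated with pintool-transferred compound for 48 or 72 hr at 37 degree Celsius.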
SNCA viab count: counter-screen for SNCA expression inhibitors: cell viability; HEK-293-SNCA-luc viability, GF-AFC fluorescence, 24 h; Potency, µM (series often up to 57.1 µM), hits mostly cytotoxic; actives 0.12% (n = 150,000); AID 1671193; also: nearly all actives have a fitted effect of over 30% in size
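Cytotoxicity counterscreen: after 24 h compound treatment of genome-edited SNCA-luciferase HEK-293 cells, live-cell protease substrate GF-AFC read by fluorescence after 30 min; activity scaled between DMSO (0%) and medium-only (-100%), curves Hill-fitted.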
3T3 cytotox: NIH 3T3 cell cytotoxicity; NIH 3T3 viability, CellTiter-Glo ATP luminescence, 48-72 h; Potency, µM (highest dose often 96.7 µM), usual class: inhibitors; actives 4.3% (n = 94,000); AID 1345082; also: nearly all actives have a fitted effect of over 55% in size
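Luminescent ATP readout (CellTiter-Glo, 10 min RT) after 48 or 72 hr compound exposure of NIH 3T3 cells seeded at 400 cells/well in 1536-well format; quantitative HTS.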
hNpr1 antagonist: human Npr1 receptor antagonism | AID 1347048 | actives 1.6% (n = 76,000) | P16066 | Potency, µM (top dose mostly 46.3 µM), most hits filed as inhibitors | HEK293 hNpr1 GloSensor cGMP, ANP-stimulated luminescence; calls by dose curve; also: nearly all actives have a fitted effect of over 60% in size
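HEK293 cells stably expressing human Npr1 and cGMP GloSensor pGS-40F, loaded 2 h with 2% GloSensor reagent, given compound 30 min at room temperature. Luminescence read before and 20 min after 0.1 nM hNppA.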
SNCA expr inh: SNCA gene expression inhibition; HEK-293 SNCA-luciferase knock-in, luminescence, 24 h; Potency, µM (highest dose often 57.2 µM), actives largely listed as inhibitors; actives 0.17% (n = 140,000); AID 1671194; also: nearly all actives have a fitted effect of over 45% in size
A number is an active result; – = inactive; ? = inconclusive; · = no result shown; [ ] = another dose, or the depositor's remark. Hits are enriched below; roughly 7.4% of the tested compounds scored in any of these assays. Unless noted, calls follow the shape of the dose curve; as a rule, active = well fitted curve in the direction sought with a large enough effect; inconclusive = small, poorly fitted or top-dose-only effect, or another doubt; inactive = no such curve, though single readings can be large; an effect the other way counts as inactive or inconclusive.

SMILES | FLuc inh | HEK293 tox | SNCA viab count | 3T3 cytotox | hNpr1 antagonist | SNCA expr inh
O=C(Nc1ccc(Cl)cc1Cl)c1cc2cccnn2n1 | 0.32µM | ? | – | ? | 2.2µM | ?
O=C1c2cnc(-c3cccc(O)c3)nc2OCCN1c1cccc(C(F)(F)F)c1 | – | ? | – | ? | – | –
c1ccc(CCCc2noc(-c3ccc(N4CCOCC4)nc3)n2)cc1 | – | ? | – | – | – | –
O=c1cc(-c2cccnc2)oc2c(NCc3ccccc3)nccc12 | ? | ? | – | 22µM | – | –
O=C(C1CCOCC1)N1CCC(Oc2nccnc2N2CCOCC2)C1 (stereo unspecified) | – | – | – | – | – | –
O=C(NCCCc1ccccc1)c1n[nH]c2c1CN(C(=O)c1ccccc1F)CC2 | – | ? | ? | 35µM | – | –
COc1ccc(-c2cnc3[nH]cc(CC(=O)NCc4cccnc4)c3c2)cc1OC | – | ? | – | 16µM | – | –
O=C(Nc1ccccc1)N1CCC(C(=O)N2CCC(c3ccccc3)CC2)CC1 | · | – | – | ? | · | ?
CC(C)c1noc(-c2ccn3c(CNC(=O)c4cccc(N(C)C)c4)nnc3c2)n1 | 28µM | ? | – | ? | – | –
O=C(Nc1cccc2ccccc12)O[C@@H]1CO[C@H]2[C@@H]1OC[C@@H]2NS(=O)(=O)c1ccc2ccccc2c1 | – | ? | – | 79.4µM | – | –
COc1cc(OC)cc(C(=O)NC2CCCN(c3cc(-c4ccccc4)[nH]n3)C2)c1 (stereo unspecified) | 25µM | 40µM | – | ? | – | ?
O=C(NC1CCNCC1)c1cc(C2CC2)nc2c1c(C1CCCN1)nn2-c1ccccc1 (stereo unspecified) | · | 45µM | – | 22µM | · | –
CC(=O)N1CCN(C(=O)c2cc(-c3cccc(C(F)(F)F)c3)nc3c2cnn3C)CC1 | · | – | – | ? | · | –
COc1ccccc1-n1c(=O)c(C(=O)Nc2ccccc2Cl)nc2cccnc21 | · | – | – | – | · | –
c1ccc(Nc2cc3c(cn2)CN(Cc2cccs2)CCN3)cc1 | ? | 50µM | – | 50µM | – | –
COc1ccc(NC(=O)Nc2cccn3nc(C)nc23)cc1 | 18µM | ? | – | ? | – | –
CC1CCN(c2ncncc2-c2nc(-c3ccccc3)no2)CC1 | ? | 79.4µM | – | ? | – | –
Cc1cc(C)c2c(CC(=O)N[C@@H]3CCOC[C@H]3Oc3ccccn3)coc2c1 | – | 50.1µM | – | ? | – | –
CCCn1ccnc1CN1CCCC12CCN(c1ccc(C(F)(F)F)cn1)CC2 | – | 35.5µM | – | ? | – | –
Cc1noc(C)c1-c1cnc(Nc2cccc(C(F)(F)F)c2)c2c1CCO2 | ? | 63µM | – | ? | – | –
CC1(COc2cccnc2)COc2ccc(C(=O)NCc3cnccn3)cc2N1 (stereo unspecified) | – | ? | – | – | – | –
CN(C)c1cccc(-c2cnc(Nc3cccc(N[S+](C)(=O)[O-])c3)c3c2CCO3)c1 | ? | 20µM | ? | ? | ? | –
Fc1cccc(-c2cc3c(cn2)CN(Cc2ccncc2)CCN3)c1 | 40µM | ? | – | – | – | –
COc1cccc(N2C(=O)NC(=NC3CCCCC3)C23CCN(C(=O)c2ccccc2)C3)c1 (stereo unspecified) | – | ? | – | – | – | –
CCOC(=O)N1CCC(COc2ccc3c(cnn3CC[S+](C)(=O)[O-])c2)CC1 | ? | ? | – | 79.4µM | ? | –
SMILES | FLuc inh | HEK293 tox | SNCA viab count | 3T3 cytotox | hNpr1 antagonist | SNCA expr inh
CN1CC(=O)N(c2ccccc2F)Cc2c(NCCc3ccccc3)ncnc21 | – | 45µM | – | ? | – | –
CC(=O)Nc1cc(-c2cn(C)c(=O)n3cc(COc4ccc(Cl)cc4)nc23)ccn1 | – | – | – | – | – | –
COc1ccccc1CCNC(=O)C1CC(c2ccccc2)CN(C(=O)C2CC2)C1 (stereo unspecified) | – | 31.6µM | ? | ? | – | –
O=C(N1CCC[C@H]1c1nc(-c2ccccc2Cl)no1)C1(c2ccccc2)CC1 | 22µM | ? | – | ? | – | –
Cc1nc(C)c(C(=O)N2CC(Oc3ccc(-c4noc(-c5ccccc5)n4)cc3)C2)s1 | ? | – | ? | – | ? | –
CNC(=O)C1CCCN1C(=O)c1cccc(-c2ccccn2)c1 (stereo unspecified) | · | – | – | – | · | –
O=C(c1ccc2nc(-c3ccccn3)oc2c1)N1CCCCC1 | · | 28µM | – | 20µM | · | ?
O[C@@H]1C[C@@H](c2nc(-c3ccccc3)no2)N(Cc2cccc(OC(F)(F)F)c2)C1 | 70.8µM | ? | – | ? | – | –
COc1ccccc1-n1c(=O)c(C(=O)N2CCN(C(=O)c3ccc(Cl)nc3)CC2)nc2cccnc21 | · | – | – | – | · | –
COC(=O)N1CCc2nc(C3CC3)nc(-c3ccc(O)cc3)c2CC1 | · | – | – | – | · | –

Screening results deposited in PubChem by National Center for Advancing Translational Sciences (NCATS).
